Compound activity: PubChem BioAssay, several laboratories
MEKK3 PB1 HTS: raises or lowers MEK5 binding to the human MEKK3 PB1 domain | Q99759 | bead-based flow cytometry, Alexa488-MEK5 binding to MEKK3; actives lie on both sides; 0 = blocked by unlabeled MEK5, 100 = vehicle | binding response (% of control), % at 10 µM | 290,000 compounds, 1.4% hits | AID 1529;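 active means binding response more than 3 SD above or below the average of its plate-row segment, actives on both sides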;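 further: Alexa488 bead fluorescence after subtracting the streptavidin-only scavenger bead signal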
Target sequence (Q99759 whole entry, looked up, the tested form may be a part): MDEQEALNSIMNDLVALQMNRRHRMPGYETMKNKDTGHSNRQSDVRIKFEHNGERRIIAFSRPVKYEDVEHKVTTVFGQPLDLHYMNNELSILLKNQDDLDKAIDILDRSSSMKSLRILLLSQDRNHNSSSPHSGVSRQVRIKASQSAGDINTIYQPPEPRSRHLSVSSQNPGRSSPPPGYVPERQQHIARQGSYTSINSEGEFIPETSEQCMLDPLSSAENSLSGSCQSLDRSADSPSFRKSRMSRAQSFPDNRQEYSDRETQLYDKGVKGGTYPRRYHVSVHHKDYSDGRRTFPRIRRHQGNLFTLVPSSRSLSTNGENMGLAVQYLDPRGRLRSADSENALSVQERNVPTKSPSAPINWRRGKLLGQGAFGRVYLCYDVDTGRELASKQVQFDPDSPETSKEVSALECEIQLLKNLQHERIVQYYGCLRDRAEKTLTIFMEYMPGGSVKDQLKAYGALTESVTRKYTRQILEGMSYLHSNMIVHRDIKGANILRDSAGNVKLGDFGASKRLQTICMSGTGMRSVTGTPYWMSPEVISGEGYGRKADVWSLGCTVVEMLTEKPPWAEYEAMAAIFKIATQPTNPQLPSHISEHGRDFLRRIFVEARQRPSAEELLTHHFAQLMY
CRFR2-BP ag: CRF-BP/CRF-R2 complex agonism | HEK293 CRF-R2/CRF-BP, calcium dye fluorescence (FLIPR); percent of saturating CRF peptide response | activation, % at 13.2 µM | 350,000 compounds, 0.46% hits | AID 588473;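 active means activation of at least 50%, plus an integration ratio under a set limit after plate pattern correction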;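 further: plate controls were neutral control wells without compound for no effect and CRF at EC100 for full effect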
ABCB6 inh MLPCN: human ABCB6 transporter inhibition. K562-ABCB6 porphyrin accumulation, flow cytometry, 1 h; active compounds read low. fluorescence ratio to DMSO, % at 10 µM. 360,000 compounds, 0.19% hits;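 active means fluorescence ratio to DMSO below 75%, the collection mean minus 3 SD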;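 further: signal is porphyrin accumulated inside mitochondria; 100% equals median channel fluorescence of DMSO control wells; lower ratio means ABCB6 inhibition with less porphyrin fluorescence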
MEKK2 mut-MEK5: signal of MEK5 binding to mutant human MEKK2 PB1 domain. bead flow cytometry, Alexa488-MEK5 binding to MEKK2 mutant. percent response, % at 10 µM. 290,000 compounds, 0.35% hits; in the data active means percent response above about 24%, passing the limit was not always enough
CRFR2-BP antag: CRF-BP/CRF-R2 complex antagonism; HEK293 CRF-R2/CRF-BP, CRF-induced calcium fluorescence; inhibition, % at 11.8 µM; 350,000 compounds, 0.59% hits;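 active means inhibition of the ligand-induced calcium signal above about 50% at the single tested concentration, limit read from the data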
MEKK2 WT-MEK5: raises or lowers MEK5 binding to wildtype human MEKK2 PB1 domain | bead flow cytometry, Alexa488-MEK5 binding to MEKK2 WT; actives lie on both sides | binding response (% of control), % at 10 µM | 290,000 compounds, 1.1% hits | AID 1531; in the data active means binding response below about 67% or above about 130%
Starred values were filed as active, the others as inactive; · = no result shown; [ ] = dose if it differs, or a comment. Sampled rows, rich in hits. Any-hit rate of the full collection: about 2.9%.

SMILES	MEKK3 PB1 HTS	CRFR2-BP ag	ABCB6 inh MLPCN	MEKK2 mut-MEK5	CRFR2-BP antag	MEKK2 WT-MEK5
COc1ccc(NC(=O)CC2C(=O)N(c3ccc(Cl)cc3)C(=S)N2CCc2ccncc2)cc1 (stereo not drawn)	107	1	101	6	-19	108
O=c1/c(=C\c2cc([N+](=O)[O-])cc([N+](=O)[O-])c2O)sc2nc3ccccc3n12	110	6	142	-1	60*	103
Cc1cc2nc3c(=O)n(CCc4ccccc4)c(=O)[nH]c3nc2cc1N	107	152*	107	4	-98	100
COc1ccc(S(=O)(=O)N2CCCC(C(=O)NCc3ccncc3)C2)cc1 (stereo not drawn)	109	-3	100	16	56*	109
CC1(C)CCc2cc(S(=O)(=O)N3CCN(S(=O)(=O)c4c(F)cccc4F)CC3)ccc2O1	·	1	101	·	6	·
COc1ccc(/C=N/NC(=O)CNC(=O)COc2ccccc2)cc1	83	1	94	-60	-8	4.0*
COc1ccc(C2CC(c3ccc(C)o3)=NN2C(C)=O)cc1 (stereo not drawn)	102	-3	105	-1	13	99
Cc1ccc(C(C(=O)NC2CCCC2)N(C(=O)CNC(=O)c2ccco2)c2ccccc2)o1 (stereo not drawn)	101	-2	97	5	-14	104
COc1ccc(C(CCNCc2ccccc2)c2ccc(F)cc2)cc1 (stereo not drawn)	94	18	93	5	-44	103
COC(=O)c1ccc(N/C=C/C(=O)c2ccccc2)cc1	108	0	92	9	-1	106
CC1(NC(=O)c2ccccc2)CCN(CCCc2ccccc2)C1=O (stereo not drawn)	·	-2	104	·	-9	·
Cc1[nH]c(-c2ccc(F)cc2)cc1C(=O)N1CCN(c2ccc(Cl)cc2)CC1	102	-1	90	3	12	102
COc1ccccc1N1CCN(C(=O)c2ccc(-c3ccccc3)cc2)CC1	98	0	102	-4	29	98
COc1ccc(NC(=O)N(C)C[C@H]2Oc3ccc(NS(=O)(=O)c4ccccc4)cc3C(=O)N([C@H](C)CO)C[C@@H]2C)cc1	·	1	95	·	-5	·
O=c1cc2oc3cc(O)c(O)cc3c(-c3ccccc3O)c-2cc1O	93	44	122	-10	-47	106
Cn1c2ccccc2c(=O)c2c(=O)n(-c3ccccc3)c(C3CCCCC3)nc21	96	-1	96	-2	-19	90
CCN(CC)S(=O)(=O)c1cccc(C(=O)Nc2ccc3c(c2)OCO3)c1	97	-2	92	-13	55*	85
CCC(=O)Nc1nnc(Sc2ccc(N(C)C)cc2)s1	·	1	104	·	-26	·
COCCN1Cc2cccc(C(=O)Nc3cc(OC)ccc3OC)c2C1=O	·	61*	97	·	-35	·
c1ccc(COc2ccc(CNCc3cccs3)cc2)cc1	108	-3	94	6	-26	121
CCOc1ccc(OCCC(=O)OCC(=O)Nc2ccc3c(c2)OCCO3)cc1	·	0	99	·	9	·
COc1cc(/C=C(\C#N)c2nc3ccccc3n2C)cc(OC)c1O	101	52*	102	0	-61	102
Cc1ccccc1S(=O)(=O)N1CCN(c2ccc3c(c2)C2CC3CCN2C(=O)OCc2ccccc2)CC1 (stereo not drawn)	·	·	93	·	·	·
CCOC(=O)c1c(-c2ccc(C)cc2)csc1NC(=O)/C(C#N)=C/c1ccc(O)c(OC)c1	101	195*	480	5	-190	94
c1ccc(CCNc2nc3ccccc3n3nnnc23)cc1	·	82*	100	·	-133	·
SMILES	MEKK3 PB1 HTS	CRFR2-BP ag	ABCB6 inh MLPCN	MEKK2 mut-MEK5	CRFR2-BP antag	MEKK2 WT-MEK5
Cc1ccc(S(=O)(=O)NCc2ccccc2)cc1C(=O)NC1CCC(C)CC1 (stereo not drawn)	104	-2	97	7	2	108
CCN(CC)c1ccc(/C=C(/C#N)C(=O)NCc2ccccc2)o1	112	141*	106	-1	-157	103
CC1(C)C[C@@H]2C[C@@](C)(CN2C(=O)c2ccccc2)C1	106	1	98	5	-6	103
COc1cc(OC)c2ccc(=O)oc2c1C(CCN1CCCC1)c1ccc(N(C)C)cc1 (stereo not drawn)	104	-1	99	4	-4	102
CCc1ccc(Nc2n[n+](-c3ccccc3)c(-c3ccc(C(=O)O)cc3)s2)cc1	100	-3	103	3	1	99
CC1CCN(c2ccc3nnc(CCC(=O)Nc4ccc(F)cc4)n3n2)CC1	101	1	100	1	6	99
CCCCn1c(=N)c(S(=O)(=O)c2ccc(Br)cc2)cc2c(=O)n3cccc(C)c3nc21	97	59*	105	-1	-68	93
Cc1cc(CN2CCC(n3nccc3NC(=O)c3ccccc3C)CC2)n[nH]1	103	0	90	7	-2	106
CCOC(=O)/C(C#N)=C/C=C1/C=CC=CN1C	97	0	95	1	4	99
CCCOc1ccc(C(=O)NNC(=S)NC(=O)c2ccccc2)cc1	98	180*	92	2	-94	103
O=c1cc(-c2ccccc2)ss1	·	-2	100	·	90*	·
CC(=O)C1=C(O)C(=O)N(Cc2ccccc2)C1c1ccc(F)cc1 (stereo not drawn)	101	0	92	3	56*	103
O=S(=O)(NN1CCOCC1)c1cc(Cl)cc(Cl)c1O	97	0	100	-2	1	97
Cn1c(C(=O)NCCc2ccccc2)cc(=O)n(C)c1=O	102	2	96	3	71*	105
O=[N+]([O-])c1cccc(-c2nc(-c3ccccn3)no2)c1	108	-1	99	14	59*	108
Cc1ccc(S(=O)(=O)c2nnn3c2nc(N2CCOCC2)c2ccccc23)cc1	97	0	100	1	43	98
COCCn1cnc2c(c1=O)c1nc3ccccc3nc1n2/N=C/c1cccc(OC)c1	108	-1	95	5	57*	102
CC(Sc1nncs1)C(=O)Nc1ccc(Cl)cn1 (stereo not drawn)	94	-6	97	5	3	96
COc1cc(C(=O)O)c2ccccc2n1	99	-1	105	-8	65*	98
COC(=O)c1c(NC(=O)c2ccccc2)sc2c1CC(C)(C)NC2(C)C	103	5	100	15	-2	121
COc1ccc(-c2c[n+]3c4n2CCCCC4=C(c2ccccc2)C3)cc1	105	-4	124	16	52*	126
COc1ccc(-c2ccc(/C=N/NC(=O)Cc3nnc(N)s3)o2)cc1Cl	98	-5	100	-3	55*	93
Fc1ccc(C2=CC(c3ccc(Br)o3)n3ncnc3N2)cc1 (stereo not drawn)	104	192*	133	2	-151	102
O=C1c2ccccc2OC2(C=Cc3ccccc3O2)N1Cc1ccccc1 (stereo not drawn)	·	-1	96	·	56*	·
